For eight compounds, growth results are on record in PubChem BioAssay (NCI).

Holding throughout (assay): NCI-60 one-dose screen, 48 h (100 = growth as untreated, 0 = no growth, -100 = all killed)
What all share (conditions): 10 µM unless noted

The test system of assay [1] is NCI-H23 lung.
The subject of assay [2] is NCI-H226 lung.
The test system of assay [3] is NCI-H322M lung.
In assay [4] the test system is HOP-62 NSCLC.
Assay [5] has as its system NCI-H460 lung.
For assay [6], the system named is HOP-92 NSCLC.
Assay [7] has as its system NCI-H522 lung.
Assay [8] concerns A549/ATCC NSCLC.
The subject of assay [9] is 786-0 renal.
In assay [10] the test system is COLO 205 colon.
Assay [11] relates to DU-145 prostate.
Assay [12] deals with K-562 leukemia.
Assay [13] concerns MALME-3M melanoma.
The subject of assay [14] is MDA-MB-231 breast.
For assay [15], the system named is RXF 393 renal.
Assay [16] deals with SF-268 CNS.
Assay [17] concerns SF-295 CNS.
The test system of assay [18] is SF-539 CNS.
For assay [19], the system named is UACC-257 melanoma.

The panel holds about 83,000 compounds, 20% with a hit somewhere; the sample as a whole holds those more often.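 Plates (96-well) were seeded with cells, treated with compound at one concentration, and incubated for 48 hours before percent growth was determined.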 Unmarked numbers belong to inactive results. The source made the active and inactive calls. How the source made its calls: active means growth percent below 10; inactive means the rest.

On to `Cc1cc(-c2nc3cc(F)ccc3[se]2)cc(F)c1N`, for which the growth in assay [1] is 59.5%; in [2], 34.9%; in assay [3] it was 83.8%; in assay [4] it was 71.2%; in assay [5], 23.1%; in assay [6], 79.2%. Further, the growth is 83.1% in assay [7]; 66.9% in assay [8]; 103% in assay [9]; 52.4% in [10]; 98.4% in assay [11]; 95.8% in assay [12]. Also, the growth was 84.9% in [13]; 63.5% in assay [14]; 120% in [15]; 101% in [16]; 99.7% in assay [17]; 94.7% in [18]. Besides, the growth in assay [19] is 98.5%.

For `C[C@@H]1O[C@@H](O[C@H]2C[C@@H](O)[C@]3(CO)C4C(CC[C@]3(O)C2)[C@@]2(O)CC[C@H](C3=CC(=O)OC3)[C@@]2(C)C[C@H]4O)[C@H](O)[C@H](O)[C@H]1O` (some centres not stated), the growth is -67.1% (active) in assay [1]; -72.3% (active) in assay [2]; -64.5% (active) in assay [3]; -99.5% (active) in assay [4]; -75.9% (active) in [5]; -0.733% (active) in assay [6]. Also, the growth is -54.4% (active) in assay [7]; -91.4% (active) in assay [8]; -95.3% (active) in [9]; -84.2% (active) in assay [10]; -94.4% (active) in [11]; -22.4% (active) in assay [12]. The growth was -31% (active) in [13]; -22.5% (active) in assay [14]; -26.6% (active) in assay [15]; -91.7% (active) in assay [16]; -51.5% (active) in assay [17]; -80.1% (active) in [18]. Moreover, the growth in assay [19] is -91.7% (active).

Consider `Brc1ccc2c(c1)c(-c1nc(-c3c[nH]c4ncccc34)cs1)cn2CCN1CCCCC1`, for which the growth was 89% in [1]; 80% in assay [2]; 65.6% in assay [3]; 88.7% in assay [4]; 67.4% in [5]; 37.1% in assay [6]. The growth is 68.8% in assay [7]; 67.5% in assay [8]; 53% in [9]; 37.7% in [10]; 82.6% in assay [11]; -15.7% (active) in [12]. The growth in [13] is 100%; in [14] it was 62.1%; in [15], 60.4%; in assay [16] it was 75.9%; in assay [17], 91.5%; in [18], 87.3%. The growth in assay [19] is 96.7%.

On to `O=C(CC1(O)C(=O)N(Cc2ccccc2)c2ccc(Cl)cc21)c1ccc(C(=O)NCC2CCC3(CC2)OOC2(CCCCC2)OO3)cc1` (configuration not stated), for which the growth in assay [1] is -67% (active); in assay [2], -41.3% (active); in assay [3], 64.2%; in [4] it was -65.3% (active); in [5], -47.2% (active); in assay [6] it was -73.2% (active). In addition, the growth was -26.7% (active) in [7]; -55.8% (active) in assay [8]; -73.6% (active) in assay [9]; -66.5% (active) in assay [10]; -97.6% (active) in assay [11]; -49% (active) in assay [12]. Besides, the growth in [13] was -70.3% (active); in assay [14], -74.9% (active); in assay [15] it was -80.5% (active); in assay [16], -49.6% (active); in assay [17] it was -8.3% (active); in [18] it was -81.1% (active). Also, the growth in assay [19] is 26.4%.

In the case of `C/C(=C\c1ccn(-c2ccc(N)cc2)n1)[C@@H]1C[C@@H]2O[C@]2(C)CCC[C@H](C)[C@H](O)[C@@H](C)C(=O)C(C)(C)[C@@H](O)CC(=O)O1`, the growth is 26.1% in assay [1]; 31.7% in assay [2]; 18.6% in assay [3]; 44.7% in assay [4]; 13.3% in assay [5]; 48.7% in [6]. In addition, the growth in assay [7] is 18.6%; in assay [8], 29.8%; in assay [9], 20.2%; in assay [10], 1.88% (active); in assay [11], -8.99% (active); in assay [12] it was 11.4%. Also, the growth in assay [13] is 36.7%; in assay [14], 33.5%; in [15] it was -0.234% (active); in [16], 37.4%; in assay [17] it was 18.6%; in assay [18], -2.33% (active). In addition, the growth in assay [19] is 59.5%.

For the compound `CN1CC(=O)N(O)C1(C)c1cccnc1` (configuration not stated), the growth in assay [1] is 104%; in assay [2], 94.7%; in assay [3], 98.7%; in assay [4], 95.6%; in assay [5], 105%; in assay [6], 116%. For the same compound, the growth in [7] was 95.2%; in assay [8] it was 101%; in assay [9], 99.5%; in assay [10], 111%; in assay [11], 115%; in [12] it was 99.4%. Further, the growth in [13] was 102%; in assay [14] it was 113%; in assay [15] it was 106%; in assay [16], 106%; in assay [17] it was 96.4%; in assay [18] it was 98.3%. Also, in [19], the growth was 98.9%.

Consider `CCC(=O)Nc1ccc(Cl)c(Cl)c1`, for which the growth is 96.5% in [1]; 102% in assay [2]; 93.5% in assay [3]; 93.7% in assay [4]; 111% in [5]; 76.8% in assay [6]. The growth in assay [7] was 84.7%; in assay [8] it was 92.5%; in [9], 91.1%; in assay [10] it was 107%; in assay [11], 115%; in assay [12], 97.6%. In addition, the growth in assay [13] is 102%; in assay [14], 92.2%; in [15] it was 101%; in assay [16], 105%; in assay [17], 98.3%; in assay [18], 92.4%. Besides, the growth in assay [19] was 102%.

For `ClCCN(CCCl)c1ccc(OCc2ccccc2)cc1`, the growth in assay [1] is 58.7%; in assay [2] it was 84.6%; in [3], 102%; in [4] it was 54.8%; in assay [5], 20.3%; in assay [6], 57.3%. Also, the growth is 75.1% in [7]; 45.7% in assay [8]; 19% in assay [9]; 75.9% in assay [10]; 26.3% in [11]; 73.3% in assay [12]. In addition, the growth was 90.9% in [13]; 106% in [14]; 82.1% in assay [15]; 36% in [16]; 10.3% in assay [17]; 8.54% (active) in [18]. Moreover, in [19], the growth is 74.2%.
